CHRM1 agonist = agonists of human M1 muscarinic receptor; P11229; CHO-K1 hM1, Fluo-8 calcium fluorescence, agonist mode; 0% DMSO, 100% acetylcholine EC100; activation, % at 3 µM; 0.33% of 360,000 active;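 active = activation above the run's mean compound activation plus 3 SD, cut at about 16% in these data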;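 also: peak over basal fluorescence ratio within a 140 s kinetic read after compound addition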
Target sequence (P11229 whole entry, looked up): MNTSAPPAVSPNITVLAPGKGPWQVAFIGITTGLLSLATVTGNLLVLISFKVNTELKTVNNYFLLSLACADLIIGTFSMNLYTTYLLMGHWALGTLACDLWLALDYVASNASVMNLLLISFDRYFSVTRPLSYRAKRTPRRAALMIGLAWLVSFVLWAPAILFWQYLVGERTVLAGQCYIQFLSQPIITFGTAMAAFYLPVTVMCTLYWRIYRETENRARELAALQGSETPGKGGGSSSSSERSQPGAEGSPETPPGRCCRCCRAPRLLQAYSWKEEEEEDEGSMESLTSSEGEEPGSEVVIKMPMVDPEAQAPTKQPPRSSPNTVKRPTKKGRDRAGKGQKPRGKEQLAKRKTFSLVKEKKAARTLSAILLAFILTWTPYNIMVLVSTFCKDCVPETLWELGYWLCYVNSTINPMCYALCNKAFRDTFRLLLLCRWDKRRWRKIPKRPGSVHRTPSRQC
CHRM1 PAM = positive allosteric modulators of human M1 muscarinic receptor | P11229 | CHO-K1 hM1, Fluo-8 calcium fluorescence, ACh EC20; 0% = ACh EC20, 100% = maximal ACh | activation, % at 3 µM | 0.088% of 360,000 active | AID 588819; in the data active = activation above about 19%, passing the limit was not always enough
M1 PAM parental = counter-screen for M1 PAMs: effect in parental CHO-K1 cells; activation, % at 3 µM; 0.02% of 360,000 active; ATP EC20, Fluo-8 calcium fluorescence; 0% at ATP EC20, 100% at ATP max;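 active = activation above the run cutoff, the mean activation of all test compounds plus 3 SD, cut at about 40% in these data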;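 also: peak over basal fluorescence ratio in a 140 s read after ATP addition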
CHO-K1 Ca ag = M1 agonist counterscreen hit in parental CHO-K1 cells. 0.48% of 360,000 active. activation, % at 3 µM. Fluo-8 calcium fluorescence; scaled to maximal ATP response, vehicle zero; in the data active = activation above about 15%;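 also: untransfected CHO-K1 host cells lacking M1 receptor as counterscreen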
CHO-K1 Ca antag = M1 antagonist counterscreen hit in parental CHO-K1 cells; ATP-induced calcium, Fluo-8 fluorescence; 0.6% of 360,000 active; inhibition, % at 3 µM;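 active = inhibition above a per-plate cutoff, the plate's mean sample inhibition plus 3 SD, cut at about 24% in these data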
CHRM1 antagonist = human CHRM1 antagonism; P11229; CHO-K1 hM1, Fluo-8 calcium fluorescence, ACh EC80 antagonist; inhibition, % at 3 µM; 1.3% of 360,000 active; AID 588852;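 active = percent inhibition above its own plate's cutoff, namely the mean of that plate's compound wells plus 3 SD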;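 also: peak over basal fluorescence ratio during 140 s after agonist addition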
Of the large screens only hits and unclear results are named; the others gave an inactive call. Sampled rows, rich in hits. Any-hit rate of the full collection: about 2.3%.

COC(=O)C1CCN(c2cc(=O)n(Cc3ccc(F)cc3)c(=O)[nH]2)CC1	none
COc1cccc(NC(=O)COC(=O)c2c3c(nc4ccccc24)CCC(C)C3)c1 (stereo unspecified)	CHRM1 antagonist 48
CC1(c2nnnn2-c2ccc3c(c2)OCCO3)CCC(=O)N1CCc1ccc(O)cc1 (stereo unspecified)	none (no result: CHRM1 agonist, CHRM1 PAM, CHRM1 antagonist)
COc1ccc(-c2cn(-c3ccc(Br)cc3)c3[n+]2CCS3)cc1	CHRM1 antagonist 44
CCCOc1ccc(C(C(=O)OCCN(CC)CC)c2ccccc2)cc1 (stereo unspecified)	CHRM1 antagonist 98.1
COc1cccc(C(O)c2nc(-c3cncnc3)cs2)c1 (stereo unspecified)	none
CC(=O)N1CCCC(C)(C(=O)Nc2ccc3oc(C)nc3c2)C1 (stereo unspecified)	CHO-K1 Ca antag 26.8
c1ccc(COc2ccc(OCCCN3CCCCC3)cc2)cc1	CHRM1 antagonist 50
O=C(Cc1cccs1)Nn1c(Cc2cccs2)nc2ccccc2c1=O	CHO-K1 Ca antag 30
COc1ccc(CN2CCCC(C(=O)Nc3cccc(-n4cccn4)c3)C2)c(F)c1 (stereo unspecified)	none
NC(=O)c1ccc(NC(=O)c2ccc3c(c2)CCN3S(=O)(=O)c2ccccc2)cc1	CHO-K1 Ca antag 26.4
c1ccc(COc2ccc(OCCCCN3CCCC3)cc2)cc1	CHRM1 antagonist 35
CCCCC(CC)C1OCC(C[N+]2(C)CCOCC2)O1 (stereo unspecified)	CHRM1 antagonist 43
CCOC(=O)C1CCCN(C(=O)C(C)Oc2ccc(Cl)cc2Cl)C1 (stereo unspecified)	CHRM1 agonist 21.2
Cc1ccc2ccccc2c1C(O)c1ncc(-c2ccccc2F)[nH]1 (stereo unspecified)	none
COc1ccc(/C=C/C(=O)c2cc(F)ccc2OC(=O)c2ccccc2)cc1OC	CHO-K1 Ca antag 24.2
O=C1/C(=C\c2ccc(O)cc2)SC(=S)N1c1cccnc1	CHRM1 agonist 16.5, CHO-K1 Ca ag 17.2
CC(=O)c1ccc(OC2(C)CCN(Cc3csc4ccccc34)C2)cc1 (stereo unspecified)	none
Cc1ccc(-n2ncc3c(N4CCN(c5ccccc5)CC4)ncnc32)c(C)c1	CHRM1 antagonist 24
CC#CC(=O)N1CCC(n2nccc2NC(=O)CCc2ccccc2)CC1	none
CCCCCOCC1CC(C/C(C)=N/NC(N)=O)(C(=O)OCC)C(=O)O1 (stereo unspecified)	none
O=C(NCCc1ccccc1)c1ccc(Cl)c(S(=O)(=O)N2CCCC2)c1	none
COc1ccc(NC(=O)C(=O)NCC2CCCN2S(=O)(=O)c2cc(C)ccc2C)cc1 (stereo unspecified)	CHO-K1 Ca antag 52
CCN1C(=O)N[C@@H](c2cccc(F)c2)C(C(C)=O)=C1C	CHRM1 PAM 31.2
CCCCCN(C(=O)NC(=O)Nc1ccccc1C)S(=O)(=O)c1ccccc1	none
COc1ccc(C(C(=O)NC2CCCC2)N(C(=O)c2ccoc2C)c2ccc(C)c(C)c2)cc1 (stereo unspecified)	CHO-K1 Ca antag 24.7
Cc1cc([N+](=O)[O-])cc2c1NC(=O)C2(O)N1CCCCCC1 (stereo unspecified)	CHO-K1 Ca ag 15
CCN1CCN(C(=O)c2cc(-c3ccc(Cl)s3)nc3ccccc23)CC1	CHO-K1 Ca ag 19
CCC(=O)c1ccc(OCC(=O)Nc2nc(C)cs2)cc1	none
Cc1cc(NCC(=O)Nc2ccc(C)c(S(=O)(=O)N3CCOCC3)c2)ccc1Br	none
CN(C)S(=O)(=O)c1cccc(NC(=O)c2ccc(S(=O)(=O)N3CCCCC3)cc2)c1	CHRM1 antagonist 27
O=C(CSc1nc2ccccc2o1)Nc1ccc(N2CCOCC2)c(Cl)c1	CHO-K1 Ca antag 28
O=C(COC(=O)C1(c2ccccc2)CC1)NNC(=O)c1ccccc1F	none
c1ccc(-n2cc(CN3CCCC3)c(-c3ccc4c(c3)OCO4)n2)cc1	CHO-K1 Ca ag 20
CC(C)NC(=O)C(Sc1ccccc1)c1ccccc1 (stereo unspecified)	CHO-K1 Ca antag 23.8
COc1ccc(C(=O)C(=O)c2ccc(OCCO)cc2)cc1	CHRM1 PAM 30
Oc1ccc(C23CCCC2C2(CCCC2)c2ccc(O)cc2O3)c(O)c1 (stereo unspecified)	CHRM1 agonist 40, CHO-K1 Ca ag 24, CHRM1 antagonist 38
O=C(O)CCN1C(=O)c2ccc(NC(=O)C(c3ccccc3)c3ccccc3)cc2C1=O	none
O=C(COc1ccc2c(c1)OCO2)Nc1ccccc1F	none
Cc1cc(C)c(S(=O)(=O)N2CCCC(C(=O)NC3CCCC3)C2)c(C)c1 (stereo unspecified)	none
O=C(O)C1=CCNCC1	none
O=C(O)c1cccc(NC(=S)N/N=C/c2ccccc2OCc2ccc(Br)cc2)c1	CHO-K1 Ca antag 27
CCCCn1nnnc1C(c1ccnc2ccccc12)N1CCN(C/C=C/c2ccccc2)CC1 (stereo unspecified)	CHRM1 antagonist 80
CCOc1ccc(N2CC(O)=C(c3nc4ccccc4c(=O)[nH]3)C2=N)cc1	none
O=C(Nc1ccc(N2CCCC2)cc1)c1ccc(Cl)cc1Cl	none
Cc1ccc(S(=O)(=O)n2ccc3c2CCCC3=O)cc1	CHRM1 antagonist 54
O=C(Nc1ccc(-c2n[nH]c(=S)o2)cc1)c1ccccc1	none
CCCCn1nnnc1C(c1cc2ccccc2o1)N1CCN(c2cc(C)nc3ccccc23)CC1 (stereo unspecified)	none (no result: CHRM1 agonist, CHRM1 PAM, CHRM1 antagonist)
CCCC(=O)Nc1ccccc1-c1nnc(SC)[nH]c1=O	CHO-K1 Ca antag 28.2
CCc1ccc(CN(C)C(=O)c2cc(COc3cccc4cnccc34)on2)cc1	CHO-K1 Ca antag 25
O=C(C1CC(=O)N(C2CCCC2)C1)N1CCN(c2ccccc2)CC1 (stereo unspecified)	CHO-K1 Ca antag 60
CC(=O)N1CCc2cc(Br)cc(S(=O)(=O)N3CCCCCC3)c21	none
COc1c(Cl)cc(-c2noc(C)c2C(=O)NC(C)C)cc1Cl	none
COc1cc(NC(=O)COc2cc(O)c3c(c2)OC(C)(C)CC3=O)cc(OC)c1OC	CHO-K1 Ca ag 18, CHO-K1 Ca antag 37, CHRM1 antagonist 52

Compound activity deposited in PubChem BioAssay by The Scripps Research Institute Molecular Screening Center.
